PAX8 inh HTS: PAX8 transcriptional activity inhibition; inhibition, % at 12.6 µM; RMG-I TPO-luciferase reporter, SteadyGlo, 24 h; 1.2% of 360,000 active;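 active = mean replicate inhibition at least 60% with every replicate also reaching 60%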;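 note: luciferase light reporting Pax8 driven TPO promoter activity; plate controls were median of neutral control wells for no effect and mitoxantrone controls for full effect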
GSIS activator: GLuc luminescence reporter in INS-1E cells, primary screen for activators of glucose-dependent secretion of insulin; INS-1E GLuc reporter insulin secretion, 2-3 h; activation, % at 16.6 µM; 0.61% of 370,000 active; AID 743287;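 active = lowest replicate activation of at least 40%, so every replicate reaches that level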;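 note: 0% = median of neutral control wells and 100% = median of IBMX positive control wells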
EWS-Fli block: blocks EWS/Fli oncoprotein-driven transcription | A673 NR0B1-luciferase reporter, viability-normalised | inhibition, % at 12.6 µM | 0.67% of 350,000 active | AID 651661;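 active = mean inhibition of at least 50% after viability correction, with every replicate also passing that limit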;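 note: firefly luciferase signal divided by Alamar Blue viability fluorescence both relative to DMSO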
Statin myotox sup: suppressors of simvastatin-induced myotoxicity in C2C12 myotubes. ATP luminescence, 48 h; scaled: DMSO 0, geranylgeraniol control 100. rescue of ATP level, % at 7.49 µM. 0.78% of 330,000 active. AID 602340;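 active = mean ATP rescue above about 67%, or every replicate alone reaching that limit, limit read from the data, passing the limit was not always enough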;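 note: myotubes were challenged with 10 µM simvastatin during compound exposure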
miR-122 sensor: blocks miR-122 activity in Huh7 sensor cells | Huh7 miR-122 Renilla luciferase sensor, 48 h; neutral wells = 0, positive control = 100 | activation (reporter increase), % at 12.5 µM | 0.3% of 340,000 active | AID 602342;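 active = mean replicate activation score at least 90 and every replicate individually at or above 90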;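 note: higher luciferase means less miR-122 activity so hits act as miR-122 inhibitors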
HIV Env fusion: blocks HIV Env-driven cell-cell fusion; HeLa-JRFL Env/CEM21 cell fusion, luciferase; inhibition, % at 12.3 µM; 1.1% of 360,000 active;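 active = mean replicate inhibition score of at least 50 and every replicate individually at or above 50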;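 note: 0% = plate neutral controls and 100% = maraviroc near 300 nM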
* hit, by the source's call; nt = no result given; [ ] = another dose, or the depositor's remark. Compounds with a hit are over-represented: about 3.1% of the library has one in this group of screens.

SMILES	PAX8 inh HTS	GSIS activator	EWS-Fli block	Statin myotox sup	miR-122 sensor	HIV Env fusion
C[C@@H]1CN([C@H](C)CO)S(=O)(=O)c2ccc(Br)cc2O[C@@H]1CN(C)Cc1ccc(-c2ccccc2)cc1	-11.9	-31.3	7.9	-7.7	-2.5	75.9*
C[C@H](O)C#Cc1ccc2c(c1)O[C@H](CN(C)C(=O)c1ccccc1)[C@@H](C)CN([C@@H](C)CO)S2(=O)=O	nt	16.7	-8.5	-3.9	-1.2[16.7 µM]	-3.9[16.7 µM]
CCOC(=O)c1sc(Nc2nc(C)cc(C)n2)nc1C	32.7	13.2	53.9*	nt	nt	43.1
COc1ccccc1CNC(=O)C[C@H]1CC[C@@H]2[C@H](COC[C@H](O)CN2Cc2cccc(-c3ccncc3)c2)O1	22.3	-7.6	7.8	10.9	-7.9[16.7 µM]	-14.5[16.7 µM]
O=C(CCN1CCN(Cc2ccccc2)CC1)Nc1ccc(OCc2ccccc2)cc1	nt	nt	nt	9.1	-2.0	58.9*
C=CCn1c(SCC(=O)c2cccs2)nc2sc(CC)cc2c1=O	nt	nt	nt	19.1	1.4	88.3*
COc1ccc(NC(=O)N(C)C[C@H]2OCCCC[C@@H](C)Oc3ccc(NC(=O)C4CCCCC4)cc3C(=O)N([C@H](C)CO)C[C@@H]2C)cc1	nt	-5.4	-2.1	nt	0.1[16.7 µM]	-2.3[16.7 µM]
C/C=C/c1cnc2c(c1)C(=O)N([C@H](C)CO)C[C@@H](C)[C@H](CN(C)C(=O)Nc1c(C)noc1C)O2	nt	8.0	-0.1	22.1	10.0[16.7 µM]	-3.5[16.7 µM]
CC=Cc1ccc2n(c1=O)C[C@H]1[C@H](CO)[C@@H](C(=O)NCCC)[C@@H]2N1CCC(F)(F)F (mixture of isomers)	-13.6	7.3	2.8	-2.2	1.6[16.7 µM]	nt
CCCCCc1cc(=O)oc2c(C(CCN3CCCCC3)c3ccc4c(c3)OCO4)c(OC)cc(OC)c12 (configuration not stated)	87.6*	94.7	20.8	-60.8	35.5	-8.3
CCCCCOC(=O)Cn1c(=O)oc2ccccc21	3.6	nt	-5.1	0.6	-3.5	-16.4
COc1cccc(S(=O)(=O)N(C)C[C@H]2Oc3cc(C#CCC(C)C)ccc3S(=O)(=O)N([C@@H](C)CO)C[C@H]2C)c1	nt	24.2	23.3	-36.7	25.6[16.7 µM]	71.3*[16.7 µM]
C[C@@H]1CCCCO[C@@H](CN(C)C(=O)CCCN(C)C)[C@@H](C)CN([C@@H](C)CO)C(=O)c2cc(NS(=O)(=O)c3cccs3)ccc2O1	nt	14.2	nt	nt	nt	nt
Cc1cc(C(=O)CSc2nnc3ccccn23)c(C)n1-c1ccccc1	81.0*	14.8	nt	nt	nt	60.6*
O=C(c1cc(S(=O)(=O)N2CCN(c3ccccc3)CC2)ccc1Cl)N1CCCC(C(F)(F)F)C1 (configuration not stated)	16.2	-49.8	23.9	1.0	-2.4	nt
O=C(C[C@@H]1CC[C@H]2[C@@H](COC[C@H](O)CN2C(=O)Nc2cccc(Cl)c2)O1)NCCCN1CCOCC1	-1.9	-20.1	-11.0	6.5	-0.7[16.7 µM]	2.8[16.7 µM]
Cn1nnc(NC(=O)CSc2ccc(Cl)cc2)n1	-26.0	nt	nt	98.2*	-2.9	-21.0
CCCCCCCCN1C(=O)[C@H](CC(=O)N2CCN(C(=O)c3ccco3)CC2)C[C@@]2(C(=O)OCC)CCCC=C12	86.8*	-9.5	12.8	nt	nt	-12.1
O=C1CN(S(=O)(=O)Cc2ccccc2)C[C@@H]2[C@@H](c3ccc(C#CCC4CCCC4)cc3)[C@@H](CO)N12	98.6*	nt	-3.5	nt	nt	nt
CC(C(=O)NC(=O)NCc1ccccc1)N1C(=O)c2ccccc2C1=O (configuration not stated)	nt	nt	nt	95.7*	-5.4	nt
O=C(NC(NC(=S)Nc1c(Cl)cccc1Cl)C(Cl)(Cl)Cl)c1cccc([N+](=O)[O-])c1 (configuration not stated)	34.5	-4.5	nt	nt	173.7*	-36.4
CCCNC(=O)C[C@H]1CC[C@@H]2[C@@H](COc3ccc(NC(=O)Nc4ccccc4)cc3C(=O)N2C)O1	5.3	-3.7	-3.8	1.5	12.5[16.7 µM]	9.5[16.7 µM]
CCCCC(=O)N(C)c1c(CC)nc2c(OCc3ccc(C(F)(F)F)cc3)cccn12	23.4	52.8*	5.7	-2.4	-4.1	-12.7
C[C@H]1CN([C@@H](C)CO)C(=O)c2cc(-c3ccncc3)cnc2O[C@H]1CN(C)C(=O)C1CCC1	nt	6.8	4.2	30.0	6.7[16.7 µM]	3.6[16.7 µM]
CC(Oc1ccc2c3c(c(=O)oc2c1)CCCC3)C(=O)NCc1cccnc1 (configuration not stated)	9.1	48.1*	3.7	-8.2	0.4	-15.6
CCOc1ccc(-c2cccc(NS(=O)(=O)c3ccccc3[N+](=O)[O-])c2)nn1	2.8	28.5	6.8	7.5	1.9	94.1*
